Structures are written as SMILES. Results filed as inconclusive are left out. Active and inactive are the calls of the source. Calls come from the whole dose curve.
% is set by controls: 0 for no effect and ±100 for the full control effect.

This assay deals with Nucleoprotein (Lymphocytic choriomeningitis virus (strain Armstrong)) (UniProt P09992). As to the kind of experiment: qHTS for Inhibitors of the Functional Ribonucleoprotein Complex (vRNP) of Lymphocytic Choriomeningitis Arenaviruses (LCMV): LCMV Primary Screen - GLuc reporter signal (AID 1347086). Note: nearly all actives have a fitted effect of over 70% in size. Particulars: LCMV minigenome vRNP cell assay, Gaussia luciferase reporter; series mostly up to 57.5 µM; activity change, negative = inhibition: at the top concentration. On the technique in general: Quantitative high-throughput screening tests each substance at several concentrations.
Nucleoprotein (Lymphocytic choriomeningitis virus (strain Armstrong)), sequence (P09992 whole entry, looked up): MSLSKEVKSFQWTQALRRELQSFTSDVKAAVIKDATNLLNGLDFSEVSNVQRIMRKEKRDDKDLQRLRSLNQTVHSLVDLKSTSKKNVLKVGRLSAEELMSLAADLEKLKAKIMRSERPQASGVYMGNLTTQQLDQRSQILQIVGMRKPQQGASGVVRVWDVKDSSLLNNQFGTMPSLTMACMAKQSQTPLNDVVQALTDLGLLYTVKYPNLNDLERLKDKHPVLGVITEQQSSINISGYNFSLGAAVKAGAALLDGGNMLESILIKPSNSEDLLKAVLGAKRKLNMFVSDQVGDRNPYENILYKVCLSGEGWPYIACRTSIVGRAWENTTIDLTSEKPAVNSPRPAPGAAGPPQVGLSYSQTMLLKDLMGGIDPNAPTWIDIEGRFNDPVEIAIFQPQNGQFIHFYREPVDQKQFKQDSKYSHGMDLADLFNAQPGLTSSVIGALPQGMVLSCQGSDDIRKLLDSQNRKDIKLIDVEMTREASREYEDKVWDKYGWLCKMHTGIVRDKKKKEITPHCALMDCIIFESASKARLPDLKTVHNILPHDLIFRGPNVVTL
Regarding `CCOC(=O)c1ccc(OCCN2C[C@H](O)[C@@H](O)[C@H](O)[C@H]2CO)cc1`, the “activity change, negative = inhibition” value is -7.25% (inactive).

As for `CC(=O)NCCCCCC(=O)O`, the “activity change, negative = inhibition” value was -2.59% (inactive).

In the case of `CNC(=O)c1ccccc1Sc1ccc2c(/C=C/c3ccccn3)n[nH]c2c1`, the “activity change, negative = inhibition” value is 2.58% (inactive).

`CN(C)[C@@H]1C(=O)C(C(N)=O)=C(O)[C@@]2(O)C(=O)C3=C(O)c4c(O)cccc4C[C@H]3C[C@@H]12`: the “activity change, negative = inhibition” value was -4.47% (inactive).

For `CN1CC(=O)NC1=N`, the “activity change, negative = inhibition” value was 12.8% (inactive).

Regarding `CCCCOC(=O)c1ccc(N)cc1`, the “activity change, negative = inhibition” value is 9.42% (inactive).

For the compound `CC(C)NCC(O)c1ccc(NS(C)(=O)=O)cc1` (centres undefined), the “activity change, negative = inhibition” value is 9.44% (inactive).

`O=C1[C@@H]2[C@H]3CC[C@H](C3)[C@@H]2C(=O)N1CCCCN1CCN(c2ncccn2)CC1`: the “activity change, negative = inhibition” value was -4.38% (inactive).

As to `O=C(/C=C/c1ccccc1)OCc1ccccc1`, the Potency entry was “inactive”.

For `CCCc1c(OCCCCc2nn[nH]n2)ccc(C(C)=O)c1O`, the “activity change, negative = inhibition” value was 5.3% (inactive).

As to `COC(=O)/C=C\C(=O)OC`, the “activity change, negative = inhibition” value was -18.9% (inactive).

Regarding `O=C(O)CCCC[C@@H]1SC[C@@H]2NC(=O)N[C@@H]21`, the “activity change, negative = inhibition” value was -0.787% (inactive).

As for `CCN(CC)CC#CCOC(=O)C(O)(c1ccccc1)C1CCCCC1` (centres undefined), the “activity change, negative = inhibition” value is 3.63% (inactive).

Turning to `NC(=O)NC(=O)Cc1ccccc1`, the “activity change, negative = inhibition” value was 0.812% (inactive).

For `Clc1cccc(Cl)c1NC1=NCCN1`, the Potency entry was “inactive”.

In the case of `COc1ccc(/C=N/NC(=O)c2ccncc2)cc1OC`, the “activity change, negative = inhibition” value was 16% (inactive).

`O=C1CC2(CCCC2)CC(=O)N1`: the “activity change, negative = inhibition” value is 13.2% (inactive).

For `O=C(Nc1ccc(Br)cc1)c1cc(Br)cc(Br)c1O`, the “activity change, negative = inhibition” value is 7.4% (inactive).

Regarding `Cc1cc(NS(=O)(=O)c2ccc(N)cc2)nc(C)n1`, the “activity change, negative = inhibition” value is 6.09% (inactive).

Take `O=C(O)c1cc(=O)c2ccccc2o1`: the “activity change, negative = inhibition” value was 18.6% (inactive).

On to `Nc1ccc(O)cc1`, for which the “activity change, negative = inhibition” value is 8.6% (inactive).

For the compound `Nc1ccc(C(=O)Oc2ccccc2)c(O)c1`, the “activity change, negative = inhibition” value was 8.76% (inactive).

`O=C(O)c1ccc(S(=O)(=O)N(Cl)Cl)cc1`: the “activity change, negative = inhibition” value is -3.51% (inactive).

On to `Cc1cc(O)c2ccccc2c1O`, for which the “activity change, negative = inhibition” value is -49.1% (inactive).

On to `Oc1ccccc1`, for which the “activity change, negative = inhibition” value was -6.98% (inactive).

With `O=C(O)C(S)C(S)C(=O)O` (centres undefined), the “activity change, negative = inhibition” value was 4.75% (inactive).

With `O=C(C1CCCCC1)N1CC(=O)N2CCCc3ccccc3C2C1` (centres undefined), the “activity change, negative = inhibition” value was -5.37% (inactive).

Take `O=C(O)c1cc(-c2ccccc2)nc2ccccc12`: the Potency result was “inactive”.

Consider `CCc1cc(C(N)=S)ccn1`, for which the Potency result was “inactive”.

Consider `Cc1cc(O)c2c(O)c3c(O)cccc3cc2c1`, for which the “activity change, negative = inhibition” value was 2.62% (inactive).

Take `CC(=O)Oc1cccc(O)c1`: the “activity change, negative = inhibition” value was -14.9% (inactive).

Take `CC(=O)Nc1ccc(OCC(O)CNC(C)C)cc1` (centres undefined): the “activity change, negative = inhibition” value is 9.39% (inactive).

As to `S=P(N1CC1)(N1CC1)N1CC1`, the Potency entry was “inactive”.

As for `Cc1ccc(C(=O)C(=O)O)cc1C`, the “activity change, negative = inhibition” value was -0.541% (inactive).

As to `CC(C)=CCC[C@@](C)(O)[C@H]1CC=C(C)CC1`, the “activity change, negative = inhibition” value was 3.62% (inactive).

`Nc1ncn([C@H]2C[C@H](O)[C@@H](CO)O2)c(=O)n1`: the “activity change, negative = inhibition” value was 6.65% (inactive).

Turning to `CC(NN)c1ccccc1` (centres undefined), the “activity change, negative = inhibition” value was 5.13% [at 24.7 µM] (inactive).

In the case of `CCCCCCCN(CC)CCCC(O)c1ccc(NS(C)(=O)=O)cc1` (centres undefined), the “activity change, negative = inhibition” value was -3.34% (inactive).

Consider `CC(C(=O)O)c1ccc2c(c1)[nH]c1ccc(Cl)cc12` (centres undefined), for which the “activity change, negative = inhibition” value is -7.21% (inactive).

The values above are taken from PubChem BioAssay (NCATS).
